# Reference: PubChem BioAssay (EPA / NIEHS)
# Results filed as inconclusive are left out. Where a structure was tested more than once in an assay, its records may differ in their call. Active and inactive are the calls of the source. The calls were made as follows, unless noted: active = hit-call score of the fitted dose curve at least 0.9, where 1 is the maximum; inconclusive = response in the unintended direction; inactive = score below 0.9.
# Experiments:
# [1] = read-out: UDP glucuronosyltransferase (UGT1A6), UGT1A6 (gene 54578); test: LTEA_HepaRG_UGT1A6: Life Technologies and Expression Analysis (LTEA) Assay for UDP glucuronosyltransferase (UGT1A6) using HepaRG (AID 2283539; active = hit-call score of the fitted dose curve at least 0.9, where 1 is the maximum; inactive = score below 0.9); conditions: mRNA level, 48 h; actives raise or lower the signal
# Procedure, shortened: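 Expression was quantified by TaqMan qRT-PCR on Fluidigm arrays with ACTB/GAPDH/POLR2A normalization and bidirectional fitting against 0.5% DMSO. HepaRG cells (~100,000/well) were treated in duplicate for 48 h at eight half-log concentrations up to 100 uM in serum-free induction medium.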
# [2] = LTEA_HepaRG_LDH_cytotoxicity: Cytotoxicity Assessment in the Life Technologies and Expression Analysis (LTEA) Assay (AID 2283563);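 as to AC50: LDH activity released into spent culture medium as a marker of cell death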
# Procedure, shortened: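 LDH release into culture medium read after 48 h chemical treatment of HepaRG cells. Duplicate wells, eight-point half-log series topping at 100 uM, 0.5% DMSO vehicle and baseline.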
# [3] = target: Cellular tumor antigen p53 (Homo sapiens) (UniProt P04637); test: TOX21_p53_BLA_p2_ratio: Tox21 HCT-116 p53 Agonism Beta-lactamase Assay, Ratio, Phase 2 (AID 2283592)
# Sequence of Cellular tumor antigen p53 (Homo sapiens) (P04637 whole entry, looked up): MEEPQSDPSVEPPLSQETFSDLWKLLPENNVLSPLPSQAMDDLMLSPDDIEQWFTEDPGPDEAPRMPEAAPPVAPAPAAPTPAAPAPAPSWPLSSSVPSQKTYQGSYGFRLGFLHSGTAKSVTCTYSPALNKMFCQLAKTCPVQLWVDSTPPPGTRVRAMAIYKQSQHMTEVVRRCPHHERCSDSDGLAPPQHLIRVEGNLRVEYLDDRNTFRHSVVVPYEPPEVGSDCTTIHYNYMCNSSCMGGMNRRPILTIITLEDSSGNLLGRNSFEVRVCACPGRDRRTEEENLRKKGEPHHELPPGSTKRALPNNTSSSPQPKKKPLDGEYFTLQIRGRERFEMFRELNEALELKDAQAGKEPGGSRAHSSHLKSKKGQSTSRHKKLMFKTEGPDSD
# Procedure, shortened: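 Read-out is the blue/green (460/530 nm, 405 nm excitation) ratio after 2 h CCF4-AM loading, fitted as gain versus DMSO. Compounds, pinned at 217-fold dilution from DMSO stocks, stayed 16 h on HCT-116 beta-lactamase reporter cells seeded 5 h earlier.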
# [4] = target: Cellular tumor antigen p53 (Homo sapiens) (UniProt P04637); test: TOX21_p53_BLA_p3_ratio: Tox21 HCT-116 p53 Agonism Beta-lactamase Assay, Ratio, Phase 3 (AID 2283596)
# Procedure, shortened: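 Cells were seeded at 4000/well, rested 5 h at 37C, then dosed with DMSO compound solutions (217-fold dilution) for 16 h. CCF4-AM substrate was loaded for 2 h at room temperature, and the 460/530 nm emission ratio was fitted for gain of signal versus DMSO.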
# [5] = TOX21_p53_BLA_p4_viability: Viability Assessment in the Tox21 HCT-116 p53 Agonism Beta-lactamase Assay, Phase 4 (AID 2283597);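 also: hits lower the luminescence signal meaning cytotoxicity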
# Procedure, shortened: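 Cytotoxicity as reduced cellular ATP (CellTiter-Glo luminescence, 30 min room temperature), measured in the same wells following the CCF4 FRET p53 reading. Human HCT-116 cells received compounds in DMSO (217-fold dilution) for 16 h.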
# [6] = target: Cellular tumor antigen p53 (Homo sapiens) (UniProt P04637); test: TOX21_p53_BLA_p5_ratio: Tox21 HCT-116 p53 Agonism Beta-lactamase Assay, Ratio, Phase 5 (AID 2283599)
# Procedure, shortened: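 HCT-116 p53-bla cells (4000/well) plated 5 h, dosed with compound (217-fold DMSO dilution) for 16 h at 37 C; CCF4-AM substrate 2 h at room temperature. Activity is the 460/530 nm emission ratio (405 nm excitation), fitted in gain-of-signal direction versus DMSO.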
# [7] = TOX21_p53_BLA_p5_viability: Viability Assessment in the Tox21 HCT-116 p53 Agonism Beta-lactamase Assay, Phase 5 (AID 2283600)
# Procedure, shortened: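 Viability came from CellTiter-Glo ATP luminescence, read after 30 min at room temperature. Before this, HCT-116 p53-bla cells (4000/well) had 16 hours of compound exposure at 37C, with DMSO stocks diluted 217-fold on transfer.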
# [8] = target: Cellular tumor antigen p53 (Homo sapiens) (UniProt P04637); test: TOX21_p53_BLA_p4_ratio: Tox21 HCT-116 p53 Agonism Beta-lactamase Assay, Ratio, Phase 4 (AID 2283601)
# Procedure, shortened: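 HCT-116 p53 beta-lactamase reporter cells (4000/well) preincubated 5 h, then compound (217-fold dilution of DMSO stock) for 16 h at 37C. CCF4-AM substrate added 2 h at room temperature; 460/530 nm emission ratio fitted upward versus DMSO.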
# [9] = Tanguay_ZF_120hpf_MORT_legacy: (Legacy) Oregon State University Tanguay Lab 120 Hour Post-fertilization zebrafish Assay for Mortality (AID 2283633)
# Procedure, shortened: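 Static waterborne exposure from 6 to 120 hpf at 28C of single dechorionated wild-type (5D) embryos per well, 0.64% DMSO final. Death recorded present/absent by brightfield at 24 and 120 hpf.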
# [10] = Tanguay_ZF_120hpf_YSE_legacy: (Legacy) Oregon State University Tanguay Lab 120 Hour Post-fertilization zebrafish Assay for Yolk Sac Edema (AID 2283634);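 as to AC50: actives raise the incidence of yolk sac edema above the DMSO baseline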
# Procedure, shortened: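 Presence or absence of yolk sac edema was recorded at 120 hpf in surviving larvae. These were wild-type Tropical 5D embryos, chorion removed at 4 hpf, held in static exposure at 28C from 6 hpf with 0.64% DMSO vehicle.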
# [11] = Tanguay_ZF_120hpf_AXIS_legacy: (Legacy) Oregon State University Tanguay Lab 120 Hour Post-fertilization zebrafish Assay for Body Axis Malformation (AID 2283635);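 as to AC50: potency for an increased fraction of larvae scored with body axis malformation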
# Procedure, shortened: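 Binary scoring of axis defects at 120 hpf under brightfield, fitted positive versus DMSO. Tropical 5D embryos, chorion removed by pronase at 4 hpf, were singly exposed in sealed, dark plates at 28C from 6 hpf; DMSO 0.64% final.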
# [12] = Tanguay_ZF_120hpf_EYE_legacy: (Legacy) Oregon State University Tanguay Lab 120 Hour Post-fertilization zebrafish Assay for Eye Malformation (AID 2283636);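 also: binary presence or absence of eye malformation scored by brightfield in 120 hpf larvae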
# Procedure, shortened: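 5D wild-type embryos, pronase-dechorionated at 4 hpf; static exposure 6–120 hpf, 28C, dark; DMSO 0.64% final; 5uM trimethyltin chloride positive control. Binary eye-defect scoring at 120 hpf; dead embryos not scored.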
# [13] = Tanguay_ZF_120hpf_SNOU_legacy: (Legacy) Oregon State University Tanguay Lab 120 Hour Post-fertilization zebrafish Assay for Snout Malformation (AID 2283637)
# Procedure, shortened: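 Binary brightfield scoring of snout malformation at 120 hpf. Dechorionated 5D wild-type embryos, one per well, static exposure from 6 hpf at 28C, sealed and dark; final DMSO 0.64% (vol/vol), DMSO as baseline; 5uM trimethyltin chloride positive control.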
# [14] = Tanguay_ZF_120hpf_JAW_legacy: (Legacy) Oregon State University Tanguay Lab 120 Hour Post-fertilization zebrafish Assay for Jaw Malformation (AID 2283638)
# Procedure, shortened: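 Binary jaw-malformation call at 120 hpf by brightfield microscopy. Embryos (Tropical 5D strain, chorion removed at 4 hpf) were dosed statically at 6 hpf, one per well, at 28C with 0.64% DMSO. Embryos that died were not scored.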
# [15] = Tanguay_ZF_120hpf_PE_legacy: (Legacy) Oregon State University Tanguay Lab 120 Hour Post-fertilization zebrafish Assay for Pericardial Edema (AID 2283640)
# Procedure, shortened: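 Scoring was binary, by brightfield microscopy at 120 hpf, and skipped where mortality occurred. Wild-type embryos were kept under sealed, foil-covered static exposure at 28C in 0.64% (vol/vol) DMSO.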
# [16] = Tanguay_ZF_120hpf_BRAI_legacy: (Legacy) Oregon State University Tanguay Lab 120 Hour Post-fertilization zebrafish Assay for Brain Malformation (AID 2283641)
# Procedure, shortened: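 Binary brightfield scoring of brain malformation at 120 hpf in Tropical 5D larvae held under static exposure at 28C (0.64% v/v DMSO), non-mortality endpoints skipped if dead. Positive control: 5uM trimethyltin chloride; fit versus DMSO.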
# [17] = TOX21_p53_BLA_p2_viability: Viability Assessment in the Tox21 HCT-116 p53 Agonism Beta-lactamase Assay, Phase 2 (AID 2283591);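 also: compound exposure lasted 16 h at 37 °C; actives lower the ATP signal meaning cytotoxicity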
# Procedure, shortened: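 HCT116 p53-bla cells, 4000/well, dosed after 5 h plating (217-fold dilution of DMSO stocks) and incubated 16 h at 37C. Viability taken as cellular ATP by CellTiter-Glo luminescence after 30 min RT; signal loss marks cytotoxicity.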
smiles,measurement,setting,value
CS(=O)(=O)c1ccc(C(=O)C2C(=O)CCCC2=O)c([N+](=O)[O-])c1,outcome,[1],inactive
same,outcome,[2],inactive
same,outcome,[3],inactive
same,outcome,[4],inactive
same,outcome,[5],inactive
same,outcome,[6],inactive
same,outcome,[7],inactive
same,outcome,[8],inactive
same,outcome,[9],inactive
same,outcome,[10],inactive
same,outcome,[11],inactive
same,outcome,[12],inactive
same,outcome,[13],inactive
same,outcome,[14],inactive
same,outcome,[15],inactive
same,outcome,[16],inactive
CCN(CC)c1nc(C)cc(OP(=S)(OC)OC)n1,AC50,[1],3.58 µM (active)
same,outcome,[2],inactive
same,outcome,[3],inactive
same,outcome,[4],inactive
same,outcome,[5],inactive
same,outcome,[6],inactive
same,outcome,[8],inactive
same,outcome,[9],inactive
same,outcome,[10],inactive
same,outcome,[11],inactive
same,outcome,[12],inactive
same,outcome,[13],inactive
same,outcome,[14],inactive
same,outcome,[15],inactive
same,outcome,[16],inactive
CN/C(=N\[N+](=O)[O-])NCc1cnc(Cl)s1,outcome,[1],inactive
same,outcome,[2],inactive
same,outcome,[3],inactive
same,outcome,[5],inactive
same,outcome,[7],inactive
same,outcome,[8],inactive
same,outcome,[9],inactive
same,outcome,[10],inactive
same,outcome,[11],inactive
same,outcome,[12],inactive
same,outcome,[13],inactive
same,outcome,[14],inactive
same,outcome,[15],inactive
same,outcome,[16],inactive
CCC(C)n1c(=O)[nH]c(C)c(Br)c1=O (stereo not given),outcome,[1],inactive
same,outcome,[2],inactive
same,outcome,[3],inactive
same,outcome,[7],inactive
same,outcome,[9],inactive
same,outcome,[10],inactive
same,outcome,[12],inactive
same,outcome,[13],inactive
same,outcome,[15],inactive
same,outcome,[16],inactive
CCOP(=S)(OCC)Oc1nc(Cl)n(C(C)C)n1,outcome,[1],inactive
same,outcome,[2],inactive
same,outcome,[3],inactive
same,outcome,[4],inactive
same,outcome,[6],inactive
same,outcome,[8],inactive
same,outcome,[9],inactive
same,AC50,[10],37.4 µM (active)
same,AC50,[11],14.4 µM (active)
same,outcome,[12],inactive
same,outcome,[13],inactive
same,outcome,[14],inactive
same,outcome,[15],inactive
same,outcome,[16],inactive
Cn1c(-c2ccccc2)cc(-c2ccccc2)[n+]1C,AC50,[1],75.2 µM (active)
same,AC50,[2],66.1 µM (active)
same,outcome,[17],inactive
same,AC50,[3],24.2 µM (active)
same,outcome,[3],inactive
same,outcome,[4],inactive
same,outcome,[5],inactive
same,outcome,[6],inactive
same,outcome,[7],inactive
same,outcome,[8],inactive
same,outcome,[9],inactive
same,outcome,[10],inactive
same,outcome,[11],inactive
same,outcome,[12],inactive
same,outcome,[13],inactive
same,outcome,[14],inactive
same,outcome,[15],inactive
same,outcome,[16],inactive
CC(C)=CC1C(C(=O)OCc2coc(Cc3ccccc3)c2)C1(C)C (stereo not given),outcome,[1],inactive
same,outcome,[2],inactive
same,outcome,[9],inactive
same,outcome,[10],inactive
same,outcome,[11],inactive
same,outcome,[12],inactive
same,outcome,[13],inactive
same,outcome,[14],inactive
same,outcome,[15],inactive
same,outcome,[16],inactive
CS(=O)(=O)c1cc(C(F)(F)F)ccc1C(=O)c1cnoc1C1CC1,outcome,[1],inactive
same,outcome,[2],inactive
same,outcome,[5],inactive
same,outcome,[7],inactive
same,outcome,[9],inactive
same,outcome,[10],inactive
same,outcome,[11],inactive
same,outcome,[12],inactive
same,outcome,[13],inactive
same,outcome,[14],inactive
same,outcome,[15],inactive
COP(=O)(OC)O/C(C)=C/C(=O)N(C)C,outcome,[1],inactive
same,outcome,[2],inactive
same,outcome,[6],inactive
same,outcome,[8],inactive
same,outcome,[9],inactive
same,outcome,[10],inactive
same,outcome,[11],inactive
same,outcome,[12],inactive
same,outcome,[13],inactive
same,outcome,[14],inactive
same,outcome,[15],inactive
same,outcome,[16],inactive
